# Most compounds without a hit are left out; they make up all but 2.4% or so of the library.
# Cruzain noTriton: cruzain (T. cruzi) inhibition without detergent | P25779 | purified cruzain, Z-FR-AMC fluorescence, no detergent | Potency, µM, for inactives: max response, negative = inhibition, usual class: inhibitors | 200,000 compounds, 2.3% hits | AID 1476;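 also: plate controls were enzyme without inhibitor for no effect and buffer without enzyme for full effect; nearly all actives have a fitted effect of over 40% in size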
# Target sequence (P25779 123-467 limits assumed): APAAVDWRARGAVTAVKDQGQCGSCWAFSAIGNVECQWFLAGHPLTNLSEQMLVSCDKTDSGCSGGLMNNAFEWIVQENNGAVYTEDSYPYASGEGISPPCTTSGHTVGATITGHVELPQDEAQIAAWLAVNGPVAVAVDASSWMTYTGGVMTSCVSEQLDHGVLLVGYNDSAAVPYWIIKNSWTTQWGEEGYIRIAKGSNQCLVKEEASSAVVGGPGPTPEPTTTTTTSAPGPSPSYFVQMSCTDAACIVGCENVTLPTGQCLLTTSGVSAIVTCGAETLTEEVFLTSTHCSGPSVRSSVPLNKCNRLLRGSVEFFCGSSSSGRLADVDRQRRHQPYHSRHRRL
#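 Purified cruzain at 1.5 nM, pre-incubated 15 min with compound at room temperature in 100 mM sodium acetate pH 5.5, 5 mM DTT, 0.00005% Triton X-100. Reaction started with 2 uM Z-FR-AMC; AMC fluorescence increase over 60 s gives rate.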
# Cruzain inh Det: inhibitors of Trypanosoma cruzi cruzain with detergent; AID 1478; purified cruzain, Z-FR-AMC fluorescence, 0.01% Triton; P25779; 200,000 compounds, 0.43% hits; Potency, µM, for the others: max response, negative = inhibition, most hits filed as inhibitors;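 also: plate controls were neutral wells for no effect and buffer without enzyme for full effect; nearly all actives have a fitted effect of over 40% in size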
#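 Enzyme 1.5 nM, Z-FR-AMC 2 uM, NaOAc 100 mM pH 5.5, DTT 5 mM, Triton X-100 0.01%; 15 min RT compound preincubation; kinetic ex360/em450, 60 s delta.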
# * hit, by the source's call; ? = inconclusive; . = no result shown. Calls follow the shape of the dose curve; as a rule, active = well fitted curve in the direction sought with a large enough effect; inconclusive = small, poorly fitted or top-dose-only effect, or another doubt; inactive = no such curve, though single readings can be large; an effect the other way counts as inactive or inconclusive. Potency is read from the fitted curve at half-maximal effect.
SMILES,Cruzain noTriton,Cruzain inh Det
O=S(=O)(c1cccc(C(F)(F)F)c1)N1c2ccccc2-n2cccc2[C@H]1c1cccnc1,28.9%,-1.0%
CC(=O)c1ccc(NC(=O)CSc2nnc3c(n2)[nH]c2ccccc23)cc1,?,-12.3%
CC(=O)NC(NC(=S)Nc1ccc(N=Nc2ccccc2C)cc1C)C(Cl)(Cl)Cl (stereo not drawn),7.94µM*,-3.5%
CN(C)C(=O)c1ccc(-c2nc(N(C)C)c3ccccc3n2)cc1,-9.0%,-11.7%
O=C(Nc1c(C(=O)Nc2cccc(F)c2)oc2ccccc12)c1cc2ccccc2o1,15.8µM*,-2.6%
COc1ccc(NC(=O)/C(C#N)=C/c2ccc(OCc3ccccc3F)cc2)cc1,3.98µM*,-0.9%
NC1=C(c2ccc(F)cc2)C(=O)CS1,15.8µM*,?
O=C(Nc1cccc(-c2cn3ccccc3n2)c1)c1cccs1,2.7%,-5.6%
Cc1ccc(OCCCC(=O)Nc2sc3c(c2C(N)=O)CCC(C)C3)cc1 (stereo not drawn),23.0%,-21.6%
COC(=O)c1c(NC(=S)Nc2ccccc2Cl)sc(C)c1C,12.6µM*,-3.2%
Cc1ccc(-c2nc3ccccc3[nH]2)cc1NC(=O)c1sc2cc(Cl)ccc2c1Cl,7.94µM*,-2.8%
Cc1ccccc1NCc1ccc(O)c2ncccc12,6.4%,-6.4%
Nc1c(C(=O)c2ccccc2)sc2snc(SCC(=O)c3ccccc3)c12,12.6µM*,-28.4%
CC1Cc2ccccc2N1C(=O)CSc1nnc(-c2ccccc2)c(-c2ccccc2)n1 (stereo not drawn),15.8µM*,-0.8%
N#C/C(=C\c1ccc(-c2ccc(F)cc2F)o1)c1nc2ccccc2[nH]1,12.6µM*,-5.2%
Cc1ccc2c(c1)c(=O)c(C(=O)c1ccc3c(c1)OCO3)cn2Cc1ccc(Cl)cc1,?,-1.2%
COc1ccc(S(=O)(=O)NCCc2nnc3ccc(SCC(=O)Nc4ccc(C(F)(F)F)cc4)nn23)cc1,?,-5.9%
O=C(NC1CCCCC1)N1CCCC(c2nc3ccccc3[nH]2)C1 (stereo not drawn),5.01µM*,?
CC(=O)Nc1ccc(NC(=O)C(C)OC(=O)/C=C/c2cn(-c3ccccc3)nc2-c2cccnc2)cc1 (stereo not drawn),?,-8.9%
O=C(CN1C(=O)/C(=C/c2ccccc2)SC1=S)Nc1ncc(Cc2ccccc2)s1,3.98µM*,-2.0%
CCC(C(=O)Nc1cc(F)ccc1F)n1nc(-c2cc(C)ccc2C)ccc1=O (stereo not drawn),15.1%,-6.8%
Cc1ccc(C(=O)COC(=O)c2cc(-c3ccccc3)nc3ccccc23)cc1C,-4.5%,-2.3%
CC(C)OC(=O)c1c(NC(=O)c2cnn3c2NC(c2ccccc2)CC3C(F)(F)F)sc2c1CCCC2 (stereo not drawn),?,3.4%
CSc1cc(-c2ccccc2)n(Cc2ccc(Cl)cc2Cl)c(=O)c1C#N,25.1µM*,4.5%
CCCCSc1nnc(-c2ccc(C)cc2)c2ccccc12,14.3%,-3.0%
SMILES,Cruzain noTriton,Cruzain inh Det
Cc1ccc(OCCn2cc(/C=C3\C(=O)NN(c4ccccc4)C3=O)c3ccccc32)cc1,10µM*,-7.0%
COc1ccc(-n2c(C)cc(-c3csc(NC(=O)c4ccc(S(=O)(=O)N(C)C)cc4)n3)c2C)cc1,10µM*,-1.0%
O=C(N/N=C/c1cccc([N+](=O)[O-])c1)c1cc2ccccc2o1,?,-17.3%
Cc1cccc(NC(=O)c2cc(S(=O)(=O)c3ccccc3)ccc2Cl)c1,-2.1%,-4.9%
CN(C)S(=O)(=O)c1cccc(-c2nn(-c3ccccc3)cc2/C=C(\C#N)c2nc3ccccc3[nH]2)c1,?,-3.3%
CCOc1ccc(NC(=O)/C(C#N)=C/c2ccc(N3CCCC3)c(C)c2)cc1,10µM*,-7.0%
Cc1ccc(NC(=O)c2cccc(NC(=O)/C=C/c3ccco3)c2)cc1C,-9.9%,-9.0%
Cc1c(NC(=O)c2ccc(-c3cccc([N+](=O)[O-])c3)o2)cccc1-c1nc2cc(Cl)ccc2o1,3.16µM*,-6.4%
O=C1N/C(=C/c2ccc(N3CCCC3)cc2)C(=O)N1c1ccccc1,3.16µM*,-6.0%
CCC1CCCCN1CCCNC(=O)c1sc2nc(C)cc(C)c2c1-n1cccc1 (stereo not drawn),8.2%,-4.0%
CN(C(=O)CSc1nc2ccc(NC(=O)CCc3ccccc3)cc2s1)c1ccccc1,-2.8%,-4.4%
O=C(CCC(=O)c1ccc(F)cc1)Nc1ccccc1Cl,-10.5%,-2.6%
Cn1c(=NC(=O)c2ccc(S(=O)(=O)N3CCCc4ccccc43)cc2)sc2cc(S(C)(=O)=O)ccc21,-11.2%,-5.5%
COC(=O)N1c2ccccc2C23[C@@H]4CN5CCC[C@]6(CCC12C(O)(C6)C4=O)[C@H]53,-5.4%,2.9%
O=C(Cn1ncc2c(=O)oc3ccccc3c21)Nc1cc(F)ccc1F,5.1%,-2.3%
N#C/C(=C\c1ccc(-c2ccc(F)cc2)o1)C(=O)Nc1nc(-c2cccs2)cs1,6.31µM*,4.8%
COc1ccccc1Cn1c(=O)c2ccccc2n2c(Sc3ncnc4sccc34)nnc12,15.8µM*,-1.1%
CCCCc1ccc(NC(=O)c2cc3c(=O)n4ccccc4nc3n2C)cc1,13.2%,-1.3%
COc1ccc(COc2ccsc2C(=O)Nc2ccc(Cl)cc2)cc1,-8.6%,6.3%
CCOC(=O)Nc1ccc2c(CN3C(=O)NC4(CCCC4)C3=O)cc(=O)oc2c1,-8.5%,-22.7%
Cc1cc(C)cc(NC(=O)Cc2noc3ccccc23)c1,-21.2%,-6.1%
O=c1nc(Nc2ccccc2)sc2ccc([N+](=O)[O-])cc12,10µM*,-3.1%
O=C(Nc1ccc(N=Nc2ccccc2)cc1)c1ccc(Cl)cc1Cl,12.6µM*,7.2%
CCN(C(=O)Cn1c(C(=O)OC)cc2oc3ccccc3c21)c1cccc(C)c1,-1.7%,-18.3%
COc1ccc(COc2cc(-c3cccc(OC)c3)nc3ccc(NC(=O)c4ccccc4)cc23)cc1,7.94µM*,2.5%
SMILES,Cruzain noTriton,Cruzain inh Det
O=C(CSC1=NCCN1)Nc1ccccc1,-3.9%,0.0%
COc1cccc(NC(=O)CSc2nnc(COc3ccc(Cl)cc3)o2)c1,?,-5.2%
COc1ccc(OC)c(NC(=O)N2CCN(S(=O)(=O)c3ccc4c(ccn4C)c3)CC2)c1,0.0%,-3.9%
COc1ccc(CCn2c(O)c(C=NCc3ccc4c(c3)OCO4)c(=O)[nH]c2=O)cc1OC,?,-7.3%
O=C(CSc1nnnn1-c1ccc2c(c1)OCCO2)c1cccc2c1OCCO2,25.1µM*,0.2%
COc1ccc(C2c3c(-c4ccccc4O)n[nH]c3C(=O)N2CCc2ccc(OC)c(OC)c2)cc1 (stereo not drawn),5.9%,-5.0%
COc1ccc(C2CC(c3cccs3)=NN2c2ccc(C=O)cc2)cc1 (stereo not drawn),?,-4.3%
Oc1c(Cl)cc(Cl)cc1Cl,.,-0.8%
CCCC(=O)Nc1nnc2n1CCS2,-10.8%,-2.2%
O=C1/C(=C/c2ccc(N3CCCC3)cc2)NC(=S)N1C1CC1,4.2%,-5.3%
CC1CCC2C(C)(C)C3CC12CC[C@]3(C)O (stereo partly drawn),4.4%,2.3%
CCc1ccc(-c2nn(CC(=O)Nc3ccccc3C)c3c2cnc2ccc(C)cc23)cc1,-20.3%,-2.7%
COC(=O)CN1C(C(=O)c2ccccc2)=C(OC(=O)c2ccc(C)cc2)c2ccccc2S1(=O)=O,-29.2%,-6.7%
COc1ccc2c(=O)c3c(=O)n(Cc4ccco4)c(-c4ccc(C)cc4)nc3oc2c1,-22.8%,-6.4%

# Screens (PubChem BioAssay)
